Screening results from PubChem.
MsrA inhibitor: bovine MsrA inhibition | purified bovine MsrA, absorbance read-out | inhibition, % at 15.5 µM | 360,000 compounds, 0.75% hits
EBNA-1 inh: blocks EBNA-1 binding to DNA | EBNA-1 DNA binding, fluorescence polarization | inhibition, % at 14.8 µM | 300,000 compounds, 0.34% hits | AID 1950; in the data active = inhibition above about 28%
PP5 primary: blocks human protein phosphatase 5 activity; P53041; purified PP5c, OMFP substrate fluorescence; inhibition, % at 6.7 µM; 320,000 compounds, 0.18% hits; AID 1987;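 active = inhibition above the campaign's mean inhibition across all tested compounds plus 3 SD, cut at about 9.5% in these data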
ZTA counter: ZTA (EBV) inhibition in EBNA-1 counter-screen; P03206; ZTA-DNA binding, fluorescence polarization; inhibition, % at 11 µM; 320,000 compounds, 0.15% hits; in the data active = inhibition above about 33%
Target sequence (P03206 whole entry, looked up): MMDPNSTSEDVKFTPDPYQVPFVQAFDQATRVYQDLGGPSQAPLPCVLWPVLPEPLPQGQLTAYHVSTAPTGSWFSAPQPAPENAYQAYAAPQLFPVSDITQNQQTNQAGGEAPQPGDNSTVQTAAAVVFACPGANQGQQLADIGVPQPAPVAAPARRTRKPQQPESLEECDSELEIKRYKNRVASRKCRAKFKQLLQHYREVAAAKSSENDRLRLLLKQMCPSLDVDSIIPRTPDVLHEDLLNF
bovine MsrA act: bovine methionine sulfoxide reductase A activation; purified bovine MsrA, absorbance read-out; activation, % at 10.6 µM; 360,000 compounds, 0.3% hits; AID 602163; in the data active = activation above about 7.5%
PP1 inh: blocks human PP1-alpha phosphatase, a PP5 counter-screen; purified PP1alpha, OMFP fluorescence; P62136; inhibition, % at 6.7 µM; 320,000 compounds, 0.9% hits; AID 2235;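 active = inhibition above the mean inhibition of all tested compounds plus 3 SD, computed separately for each screening campaign, cut at about 15% in these data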
Target sequence (P62136 whole entry, looked up): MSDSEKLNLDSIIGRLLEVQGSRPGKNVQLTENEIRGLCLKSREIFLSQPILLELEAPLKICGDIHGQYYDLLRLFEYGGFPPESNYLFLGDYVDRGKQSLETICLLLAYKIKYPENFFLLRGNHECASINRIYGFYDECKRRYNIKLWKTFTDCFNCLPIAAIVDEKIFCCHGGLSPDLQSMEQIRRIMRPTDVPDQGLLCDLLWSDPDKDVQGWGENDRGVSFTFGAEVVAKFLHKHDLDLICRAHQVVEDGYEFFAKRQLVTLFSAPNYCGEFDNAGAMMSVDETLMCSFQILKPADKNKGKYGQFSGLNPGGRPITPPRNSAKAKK
MsrA conf: confirmation of bovine MsrA inhibitors | shares compounds with MsrA inhibitor | purified bovine MsrA, absorbance read-out | inhibition, % at 15.5 µM | 2,300 compounds, 41% hits | AID 651822;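 also: coupled to thioredoxin reductase with NADPH and selenocystamine and DMSO as substrate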
Large screens that a line does not name were inactive (follow-up assays come after a bar, where shown); ! = not confirmed by another sample. Hits are enriched below; roughly 2.3% of the tested compounds scored in any of these assays. Rule as the data show it, unless noted: active = inhibition above about 4.5%; inactive = the rest.

O=C(Cc1ccc2cccnc2c1)c1ccc(O)cc1O	MsrA inhibitor 5.0 | MsrA conf inactive
Cc1ccc(/C=N/NC(=O)C(C)NC(=O)c2ccccc2)cc1 (configuration not stated)	none
Cc1c(OCc2ccc(C(=O)O)o2)ccc2c3c(c(=O)oc12)CCC3	MsrA inhibitor 4.8 | MsrA conf inactive
Cn1cnnc1SC1c2cccc3cccc(c23)C1NS(=O)(=O)c1ccccc1 (configuration not stated)	none
CCOC(=O)C1=C(C)NC(=S)NC1c1ccc(OCC(=O)N2CCCCC2)cc1 (configuration not stated)	none
COc1ccccc1-n1c(C)cc(/C=C2\C(=N)N3N=C(CC(=O)N4CCOCC4)SC3=NC2=O)c1C	MsrA inhibitor 5.3 | MsrA conf inactive
COc1cccc(-c2ccc3c(c2)[C@@H]2C[C@H]4[C@@H](CN2CC3)[C@H](C)ON4C)c1	none (no result: EBNA-1 inh, PP5 primary, ZTA counter, bovine MsrA act, PP1 inh)
Cc1[nH]c2ccccc2c1C(=O)C(=O)NCCCn1ccnc1	MsrA inhibitor 4.9 | MsrA conf inactive
CC(/C=C/c1ccc2c(c1)OCO2)=N\NC(=O)C(O)c1ccccc1 (configuration not stated)	MsrA inhibitor 4.9 | MsrA conf 5.0
O=C(NCCC1=CCCCC1)c1ccc(=O)oc1	MsrA inhibitor 6.9 | MsrA conf 7.1
CCCc1nnc(NC(=O)CCC(=O)NC2CCCCCC2)s1	none
O=C(O)CSc1nc(-c2cccs2)cc(C(F)(F)F)n1	none
Nc1ccc(C(=O)N/N=C/c2sc(N3CCOCC3)nc2-c2ccccc2)cc1	MsrA inhibitor 7.4 | MsrA conf inactive
COc1ccc(N2CCN(S(C)(=O)=O)CC2)cc1	none
c1ccc(CCN(Cc2ccccc2)C2CCN(C3CCCC3)CC2)cc1	none
N#CC1(NC(=O)CN2C(=O)NC3(CCCCCC3)C2=O)CCCCC1	none (no result: EBNA-1 inh)
C/C(=N\NC(=O)c1cccnc1)c1cc2ccccc2o1	MsrA inhibitor 6.7 | MsrA conf 6.0
Cc1ccc(C)c(NC(=O)c2ccc(S(=O)(=O)C(F)F)cc2)c1	none
CC(=O)Nc1ccc2nc(NC(=O)COc3cccc(C)c3)sc2c1	none
CCOC(=O)c1cc2c(=Cc3ccc(N(C)C)cc3)c3ccccc3n2[n+]1C	MsrA inhibitor 5.0 (no result: EBNA-1 inh, PP5 primary, ZTA counter, PP1 inh) | MsrA conf inactive
COc1ccc(-c2cc(NC=O)c3ncc(-c4cccc(C(=O)NCCN(C)C)c4)n3c2)cc1	MsrA inhibitor 11 (no result: EBNA-1 inh, PP5 primary, ZTA counter, PP1 inh) | MsrA conf inactive
COc1ccc(/C=C(/NC(=O)c2ccccc2)C(=O)N/N=C/c2ccncc2)cc1	MsrA inhibitor 6.0 | MsrA conf 4.9
CC(C)C(=O)NC(c1ccco1)c1ccc2cccnc2c1O (configuration not stated)	none
CCn1c(CNC(=O)c2cccnc2)cc2ccccc21	none
O=C(N/N=C/c1ccc(O)c([N+](=O)[O-])c1)C(O)(c1ccccc1)c1ccccc1	MsrA inhibitor 6.4 | MsrA conf 4.9
O=C(N/N=C/c1ccc(N2CCOCC2)cc1)c1ccccc1NS(=O)(=O)c1cccs1	MsrA inhibitor 8.0 | MsrA conf 7.0
C#CCOc1ccc(/C=C2\SC(=S)N(Cc3cccnc3)C2=O)cc1	none
Cc1ccc(/C=C2\C(=N)N3N=C(CC(=O)N4CCOCC4)SC3=NC2=O)o1	MsrA inhibitor 5.2 | MsrA conf inactive
COc1ccc(NC(=O)/C(=C\c2ccc(OC)c(OC)c2)NC(=O)c2ccco2)cc1	MsrA inhibitor 5.0 | MsrA conf 4.8
Cc1cc(C(=O)Nc2ccc(S(=O)(=O)Nc3onc(C)c3C)cc2)cs1	none
S=c1[nH]c2ccc(Cl)cc2[nH]1	none
COc1cc(/C=N/Nc2cc(C)nc(N)n2)ccc1O	MsrA inhibitor 6.8 | MsrA conf 5.2
COC(=O)/C(=C(O)\C=C\c1ccccc1[N+](=O)[O-])c1nc2ccccc2[nH]1	none
Cc1noc(NS(=O)(=O)c2ccc(NC(=O)c3cnc4scc(C)n4c3=O)cc2)c1C	MsrA inhibitor 5.8 | MsrA conf 6.2
COc1cc([N+](=O)[O-])ccc1NC(=O)CN(C)C	none
Clc1cncc(Cl)c1N/N=C/c1ccncc1	MsrA inhibitor 4.9 | MsrA conf inactive
CCC(=O)Nc1nnc(Cc2ccccc2)s1	none
Cc1ccc(C(=O)CSc2ccc(-c3ccccc3)nn2)cc1	none
CCc1nc(SCC(=O)N2CCCC2)c2c(=O)n(C)c(=O)n(C)c2n1	none
O=C(Nc1cnns1)Oc1ccccc1	none (no result: EBNA-1 inh, PP5 primary, ZTA counter, PP1 inh)
C1=CCN(Cc2ccccc2)C1	none
Cc1ccc(C2=N/C(=C\N3CCCCC3)C(=O)O2)cc1	MsrA inhibitor 6.1 | MsrA conf 5.9
C=CCc1cc(/C=C2/NC(=O)NC2=O)cc(OCC)c1O	MsrA inhibitor 4.8 | MsrA conf inactive
O=C(Nc1ccc(N2CCOCC2)cc1)c1ccc2nc(-c3ccco3)c(-c3ccco3)nc2c1	none
CCN(CC)S(=O)(=O)c1nnc(NC(=O)c2ccco2)s1	MsrA inhibitor 6.6 | MsrA conf inactive
CCOC(=O)/C(C#N)=C/Nc1cc(OC)ccc1OC	none
O=C1COc2ccc(C(=O)COC(=O)c3ccccc3F)cc2N1	none (no result: EBNA-1 inh, PP5 primary, ZTA counter, PP1 inh)
CC(NC(=O)COC(=O)c1cc(S(=O)(=O)N2CCOCC2)ccc1F)c1ccccc1 (configuration not stated)	none (no result: EBNA-1 inh, PP5 primary, ZTA counter, PP1 inh)
CC(=O)NN1C(=O)c2ccccc2NC1c1ccc(N(C)C)cc1 (configuration not stated)	MsrA inhibitor 6.3 | MsrA conf inactive
Cc1cc(Oc2cccnc2)ccc1NC(=O)Cc1c(C)[nH]c2ccccc12	none (no result: EBNA-1 inh, PP5 primary, ZTA counter, bovine MsrA act, PP1 inh)
Cc1nc2ccc(NC(=O)c3cc([N+](=O)[O-])cc([N+](=O)[O-])c3Cl)cc2s1	MsrA inhibitor 5.5 | MsrA conf inactive
COc1ccc(C2C(C#N)=C(N)Oc3c2sc2nc(C)cc(C)c32)cc1 (configuration not stated)	MsrA inhibitor 9.2 | MsrA conf inactive
O=C(Nc1ccc(F)cc1)c1ccccc1NS(=O)(=O)N1CCCC1	none
Cc1cc(C(=O)N/N=C/c2ccc(O)c([N+](=O)[O-])c2)n[nH]1	MsrA inhibitor 6.8 | MsrA conf 6.0
COc1cc(C2c3cc4c(cc3OC(Nc3ccc(C(=O)O)cc3)C2C)OCO4)cc(OC)c1OC (configuration not stated)	none (no result: EBNA-1 inh, PP5 primary, ZTA counter, PP1 inh)
CC(C)Cc1nc(SCC(=O)N2CCCC2)c2c(=O)n(C)c(=O)n(C)c2n1	MsrA inhibitor 8.0 | MsrA conf 7.2
O=C(O)c1nc(-c2ccccc2)c(C(=O)NC2CC2)[nH]1	none (no result: EBNA-1 inh, PP5 primary, ZTA counter, PP1 inh)
O=S1(=O)CCOC[C@H](Cc2ccccc2)N1Cc1cccc(F)c1	none
C#CCn1c2ccccc2c2nc3ccccc3nc21	MsrA inhibitor 5.5 | MsrA conf inactive
